Inconclusive results are not listed. Unless noted, calls come from the whole dose curve; as a rule, active = well fitted curve in either direction with a large enough effect (not every such curve was filed as active); inconclusive = small, poorly fitted or top-dose-only effect, or another doubt; inactive = flat fitted curve, though single readings scatter.
How the values were obtained:
[1] = AP1 Signaling Pathway (AID 357); conditions: ME-180 AP-1-bla reporter, EGF-induced, beta-lactamase ratio, 5 h; at 17.2 µM (top of the series) unless noted;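 note: ME-180 reporter cells stimulated with EGF at its EC50 level; % is set by controls: 0 for no effect and ±100 for the full control effect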
Method in brief: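 Titration-series screen for positive or negative modulators of EC50 EGF-induced signaling in ME-180 cells carrying an AP-1-driven beta-lactamase reporter. After 5 hours at 37 degrees Celsius, CCF4 460nm/530nm emission ratio gave %Activity; AC50 values derived.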

[2] = NFAT Signaling Pathway (AID 444); conditions: Jurkat NFAT-bla M1, carbachol, beta-lactamase ratio, 5 h; at 17.2 µM (top of the series) unless noted;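 note: carbachol stimulus at about its EC50 of 1 µM final; % is set by controls: 0 for no effect and ±100 for the full control effect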
Method in brief: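 Jurkat cells with NFAT-driven β-lactamase reporter and co-expressed M1 receptor, stimulated with carbachol (final 1 uM, ~EC50), compound titration, 5 h at 37 °C. CCF4 loaded 1 h at RT; 460/530 nm ratio gave %activity and AC50.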

[3] = Stat Signaling Pathway (AID 446); conditions: ME-180 (cervical carcinoma) SIE beta-lactamase reporter, IL-6 stimulated, 5 h; at 17.2 µM (top of the series) unless noted;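 note: ME-180 cervical cancer cells given 40 pM IL-6 alongside compound; SIE-controlled beta-lactamase reporter measured as 460/530 nm FRET emission ratio; % is set by controls: 0 for no effect and ±100 for the full control effect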
Method in brief: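 FRET read-out (405 nm excitation, 460/530 nm emission) of a beta-lactamase reporter under a STAT-inducible element in ME-180 cervical carcinoma cells. Cells with compound receive 40 pM IL-6 for 5 h. Values are normalised to AC90 stimulation and AC90 JAK-inhibitor controls.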

[4] = target: Glucocorticoid receptor (Homo sapiens) (UniProt P04150); assay: GR-GFP Redistribution (AID 450;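 active = compounds whose dose series gives a full or clear partial fitted curve of increased nuclear translocation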; note: potency is the fitted concentration of half-maximal effect)
Sequence of Glucocorticoid receptor (Homo sapiens) (P04150 whole entry, looked up): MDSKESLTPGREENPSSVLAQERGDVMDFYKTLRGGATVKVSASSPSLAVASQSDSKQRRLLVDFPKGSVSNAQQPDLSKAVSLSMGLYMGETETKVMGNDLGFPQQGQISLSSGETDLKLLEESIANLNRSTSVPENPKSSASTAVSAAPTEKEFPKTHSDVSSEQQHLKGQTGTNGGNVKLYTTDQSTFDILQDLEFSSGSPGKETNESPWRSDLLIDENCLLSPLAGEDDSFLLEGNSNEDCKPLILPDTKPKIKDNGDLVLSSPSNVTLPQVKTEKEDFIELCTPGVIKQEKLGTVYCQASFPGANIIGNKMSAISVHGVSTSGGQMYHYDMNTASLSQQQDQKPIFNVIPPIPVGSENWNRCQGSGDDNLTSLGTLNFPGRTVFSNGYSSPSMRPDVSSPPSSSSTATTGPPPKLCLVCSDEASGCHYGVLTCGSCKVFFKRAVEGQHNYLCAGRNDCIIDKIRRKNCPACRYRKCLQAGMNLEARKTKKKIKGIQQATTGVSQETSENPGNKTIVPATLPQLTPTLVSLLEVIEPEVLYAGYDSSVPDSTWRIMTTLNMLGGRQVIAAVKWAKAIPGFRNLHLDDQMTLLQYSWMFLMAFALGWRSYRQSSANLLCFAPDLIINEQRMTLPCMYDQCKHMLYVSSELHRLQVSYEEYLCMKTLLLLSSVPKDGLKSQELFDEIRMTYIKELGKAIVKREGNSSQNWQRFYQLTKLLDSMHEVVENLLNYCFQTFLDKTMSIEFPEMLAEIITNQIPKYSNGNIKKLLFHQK

O=C(Nc1nnc(SCc2ccccc2F)s1)c1ccco1
inactive: activity change, negative = inhibition [1] -5.32% | activity change, negative = inhibition [2] 11.2% | activity, negative = inhibition [3] -4.78% | Potency [4] > 20.6 µM

c1ccc(-c2nnc3n2N=C(c2ccc4c(c2)OCO4)CS3)nc1
inactive: activity change, negative = inhibition [1] 2.99% | activity change, negative = inhibition [2] 19.9% | activity, negative = inhibition [3] -6.24% | Potency [4] > 20.6 µM

CN1CCN(CCCCOc2ccc(F)cc2)CC1
inactive: activity change, negative = inhibition [1] 10.9% | activity change, negative = inhibition [2] -9.28% | activity, negative = inhibition [3] -0.445% | Potency [4] > 20.6 µM

CCCCCCOC(=O)CCn1[nH]c(=O)c2ccccc2c1=O
inactive: activity change, negative = inhibition [1] 13% | activity change, negative = inhibition [2] 7.42% | activity, negative = inhibition [3] -5.61% | Potency [4] > 20.6 µM

CN(C)CCCN1C(=O)C(O)=C(C(=O)c2cc3ccccc3o2)C1c1ccccn1 (stereo not given)
inactive: activity change, negative = inhibition [1] 7.64% | activity change, negative = inhibition [2] 7.35% | activity, negative = inhibition [3] -0.93% | Potency [4] > 20.6 µM

COc1ccc(Nc2nnc(C)c3ccccc23)cc1C(N)=O
inactive: activity change, negative = inhibition [1] -4.55% | activity change, negative = inhibition [2] 10.7% | activity, negative = inhibition [3] -9.16% | Potency [4] > 20.6 µM

COC(=O)C1=C(C)OC(N)=C(C#N)C1c1ccc(OC)c(OC)c1OC (stereo not given)
inactive: activity change, negative = inhibition [1] 11.2% | activity change, negative = inhibition [2] -15.6% | activity, negative = inhibition [3] 8.15% | Potency [4] > 20.6 µM

CSc1nc(NC(C)=O)nc(C)c1Cl
inactive: activity change, negative = inhibition [1] 11.1% | activity change, negative = inhibition [2] -9.42% | activity, negative = inhibition [3] 3.48% | Potency [4] > 20.6 µM

O=C(Cc1cscn1)c1ccc(O)cc1O
inactive: activity change, negative = inhibition [1] 4.71% | activity change, negative = inhibition [2] 4.07% | activity, negative = inhibition [3] 12.7% | Potency [4] > 20.6 µM

Cc1ccc(C)c(OCc2nnc(NC(=O)c3ccco3)s2)c1
inactive: activity change, negative = inhibition [1] -0.273% | activity change, negative = inhibition [2] 9.32% | activity, negative = inhibition [3] -9.58% | Potency [4] > 20.6 µM

Cc1cccn2c(=O)c3cc(C(=O)NCc4cccnc4)c(=N)n(C)c3nc12
inactive: activity change, negative = inhibition [1] 0.507% | activity change, negative = inhibition [2] 5.48% | activity, negative = inhibition [3] 10% | Potency [4] > 20.6 µM

CCN(CC)CCNC(=O)c1c(C)oc2cc(Br)c(OC)cc12
inactive: activity change, negative = inhibition [1] 29.7% | activity change, negative = inhibition [2] -19.9% | activity, negative = inhibition [3] -1.1% | Potency [4] > 20.6 µM

COc1cc(S(=O)(=O)N2CCN(c3ccc(F)cc3)CC2)ccc1Cl
inactive: activity change, negative = inhibition [1] 5.09% | activity change, negative = inhibition [2] -11.7% | activity, negative = inhibition [3] -12.1% | Potency [4] > 20.6 µM

CCOC(=O)c1ccc(-n2c(=O)[nH]c3ccccc3c2=O)cc1
inactive: activity change, negative = inhibition [1] 3.86% | activity change, negative = inhibition [2] 6.82% | activity, negative = inhibition [3] 2.95% | Potency [4] > 20.6 µM

COc1ccc2c(c1)[nH]c1c(=O)n(CCN(C)C)cnc12
inactive: activity change, negative = inhibition [1] 10.5% | activity change, negative = inhibition [2] 15.2% | activity, negative = inhibition [3] 8.04% | Potency [4] > 20.6 µM

COCc1cc(=O)[nH]c(Nc2nc3ccccc3o2)n1
inactive: activity change, negative = inhibition [1] 20.9% | activity change, negative = inhibition [2] -12.8% | activity, negative = inhibition [3] 1.07% | Potency [4] > 20.6 µM

CCc1ccc2c(c1)C(C)=CC(C)(C)N2
inactive: activity change, negative = inhibition [1] 1.34% | activity change, negative = inhibition [2] 7.21% | activity, negative = inhibition [3] -8.11% | Potency [4] > 20.6 µM

CC(C(=O)NC(=O)NCc1ccccc1)N1C(=O)c2ccccc2C1=O (stereo not given)
inactive: activity change, negative = inhibition [1] -0.38% | activity change, negative = inhibition [2] -0.399% | activity, negative = inhibition [3] 14.7% | Potency [4] > 20.6 µM

CCOC(=O)C(C)c1nc2ccccc2[nH]c1=O (stereo not given)
inactive: activity change, negative = inhibition [1] 3.01% | activity change, negative = inhibition [2] -0.784% | activity, negative = inhibition [3] 4.12% | Potency [4] > 20.6 µM

CCCCSc1nc(O)c(C2OC(=O)c3c2ccc(OC)c3OC)c(=O)n1C (stereo not given)
inactive: activity change, negative = inhibition [1] -4.1% | activity change, negative = inhibition [2] 1.82% | activity, negative = inhibition [3] -7.44% | Potency [4] > 20.6 µM

CCOC(=O)c1c(CN2CCCCC2)oc2ccc(OC)cc12
inactive: activity change, negative = inhibition [1] 21.2% | activity change, negative = inhibition [2] 14.1% | activity, negative = inhibition [3] 0.706% | Potency [4] > 20.6 µM

CN(C1CCS(=O)(=O)C1)S(=O)(=O)c1cccc2nsnc12 (stereo not given)
inactive: activity change, negative = inhibition [1] -3.76% | activity change, negative = inhibition [2] 18.9% | activity, negative = inhibition [3] 1.43% | Potency [4] > 20.6 µM

CC(C)CN1C(=O)c2ccc(C(=O)Nc3ccccn3)cc2C1=O
inactive: activity change, negative = inhibition [1] -5.2% | activity change, negative = inhibition [2] 27.9% | activity, negative = inhibition [3] 4.97% | Potency [4] > 20.6 µM

CCCOc1ccc(C2/C(=C(/O)c3ccccc3)C(=O)C(=O)N2CCCN(C)C)cc1OC (stereo not given)
inactive: activity change, negative = inhibition [1] 13.7% | activity change, negative = inhibition [2] 3.58% | activity, negative = inhibition [3] 10.3% | Potency [4] > 20.6 µM

O=C1C2ON(c3ccccc3)C(c3ccncc3)C2C(=O)N1c1ccc(Br)cc1 (stereo not given)
inactive: activity change, negative = inhibition [1] -1.42% | activity change, negative = inhibition [2] 10.7% | activity, negative = inhibition [3] -10.2% | Potency [4] > 20.6 µM
